Source: PubChem BioAssay AID1159580 (chemical genetic matrix, 2015)
Hit rate of the full screen: of about 5,500 compounds, about 2,000 (36%) were called active. About 18% were inconclusive and are not listed. No stated cut-off is given here; in the data, active means normalized growth mostly below about 0.91 (no sharp cut-off); inconclusive means no clear call, values can overlap the other calls; inactive means mostly above about 0.92. This is one part of the list.

Test: chemical genetic growth profiling, strain panel (AID 1159580);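 further: tested at 20 µM; growth read once vehicle control cultures reached saturation at 30 °C; 1 = growth at the plate median or of vehicle wells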
Settings: growth OD
[1] = S. cerevisiae deletion strains, locus YAL013W, strain DEP1, stronger effect = lower value
[2] = S. cerevisiae deletion strains, locus YJR075W, strain HOC1, stronger effect = lower value
[3] = S. cerevisiae deletion strains, locus YMR263W, strain SAP30, stronger effect = lower value
[4] = S. cerevisiae deletion strains, locus YNL128W, strain TEP1, stronger effect = lower value
[5] = S. cerevisiae deletion strains, locus YNL153C, strain GIM3, stronger effect = lower value
[6] = S. cerevisiae deletion strains, locus YNL322C, strain KRE1, stronger effect = lower value
[7] = S. cerevisiae deletion strains, locus YPL055C, strain LGE1, stronger effect = lower value
[8] = S. cerevisiae deletion strains, locus YBR229C, strain ROT2, stronger effect = lower value
[9] = S. cerevisiae deletion strains, locus YDL101C, strain DUN1, stronger effect = lower value
[10] = S. cerevisiae deletion strains, locus YDL134C, strain PPH21, stronger effect = lower value
[11] = S. cerevisiae deletion strains, locus YDR150W, strain NUM1, stronger effect = lower value
[12] = S. cerevisiae deletion strains, locus YGR078C, strain PAC10, stronger effect = lower value
[13] = S. cerevisiae deletion strains, locus YHR030C, strain SLT2, stronger effect = lower value
[14] = S. cerevisiae deletion strains, locus YJR043C, strain POL32, stronger effect = lower value
[15] = S. cerevisiae deletion strains, locus YLR039C, strain RIC1, stronger effect = lower value
[16] = S. cerevisiae deletion strains, locus YLR262C, strain YPT6, stronger effect = lower value
[17] = S. cerevisiae deletion strains, locus YMR307W, strain GAS1, stronger effect = lower value
[18] = S. cerevisiae deletion strains, locus YOL006C, strain TOP1, stronger effect = lower value

Measured: normalized growth

NC(N)=NC(N)=Nc1cccc(Cl)c1
inactive: [1] 1.01 | S. cerevisiae deletion strains, locus YAL040C, strain CLN3, stronger effect = lower value 1 | S. cerevisiae deletion strains, locus YCL061C, strain MRC1 (second series), stronger effect = lower value 1.01 | S. cerevisiae deletion strains, locus YDR363W, strain ESC2, stronger effect = lower value 0.999 | S. cerevisiae deletion strains, locus YER002W, strain NOP16, stronger effect = lower value 0.993 | [2] 1 | [3] 0.999 | [4] 1.03 | [5] 1 | S. cerevisiae deletion strains, locus YNL175C, strain NOP13, stronger effect = lower value 1.01 | S. cerevisiae deletion strains, locus YNL197C, strain WHI3, stronger effect = lower value 1.04 | S. cerevisiae deletion strains, locus YNL224C, strain SQS1, stronger effect = lower value 1.01 | [6] 0.995 | S. cerevisiae deletion strains, locus YOR083W, strain WHI5 (second series), stronger effect = lower value 1.05 | [7] 1

NC(N)=Nc1ccc(Cl)cc1
inactive: [1] 1.01 | S. cerevisiae deletion strains, locus YBR021W, strain FUR4, stronger effect = lower value 1.01 | [8] 1.01 | S. cerevisiae deletion strains, locus YCL029C, strain bik1, stronger effect = lower value 1 | S. cerevisiae deletion strains, locus YDL035C, strain GPR1, stronger effect = lower value 1.02 | S. cerevisiae deletion strains, locus YDL074C, strain BRE1, stronger effect = lower value 1.04 | [9] 1.03 | [10] 1.02 | S. cerevisiae deletion strains, locus YDL185W, strain tfp1, stronger effect = lower value 1.01 | S. cerevisiae deletion strains, locus YDL192W, strain arf1, stronger effect = lower value 1.01 | S. cerevisiae deletion strains, locus YDR101C, strain arx1, stronger effect = lower value 0.99 | [11] 1.02 | S. cerevisiae deletion strains, locus YDR162C, strain NBP2, stronger effect = lower value 1.02 | S. cerevisiae deletion strains, locus YDR318W, strain mcm21, stronger effect = lower value 0.997 | S. cerevisiae deletion strains, locus YDR388W, stronger effect = lower value 0.997 | S. cerevisiae deletion strains, locus YDR502C, strain sam2, stronger effect = lower value 1 | S. cerevisiae deletion strains, locus YER110C, stronger effect = lower value 0.996 | S. cerevisiae deletion strains, locus YER155C, strain BEM2, stronger effect = lower value 1.01 | S. cerevisiae deletion strains, locus YER167W, strain BCK2, stronger effect = lower value 1.03 | S. cerevisiae deletion strains, locus YGL078C, strain dbp3, stronger effect = lower value 0.996 | S. cerevisiae deletion strains, locus YGL086W, strain mad1, stronger effect = lower value 1 | S. cerevisiae deletion strains, locus YGL248W, strain PDE1, stronger effect = lower value 1.01 | [12] 1.02 | S. cerevisiae deletion strains, locus YGR135W, strain pre9, stronger effect = lower value 0.998 | S. cerevisiae deletion strains, locus YGR229C, strain SMI1, stronger effect = lower value 1.03 | S. cerevisiae deletion strains, locus YGR252W, strain gcn5, stronger effect = lower value 0.972 | [13] 1 | S. cerevisiae deletion strains, locus YHR079C, strain IRE1 (second series), stronger effect = lower value 1 | S. cerevisiae deletion strains, locus YHR094C, strain hxt1, stronger effect = lower value 0.988 | S. cerevisiae deletion strains, locus YHR129C, strain ARP1, stronger effect = lower value 1.01 | S. cerevisiae deletion strains, locus YHR200W, strain rpn10, stronger effect = lower value 0.999 | S. cerevisiae deletion strains, locus YIL066C, strain RNR3, stronger effect = lower value 1.02 | S. cerevisiae deletion strains, locus YIL073C, strain SPO22, stronger effect = lower value 1.09 | S. cerevisiae deletion strains, locus YIL125W, strain kgd1, stronger effect = lower value 1 | S. cerevisiae deletion strains, locus YIR030C, strain dcg1, stronger effect = lower value 0.992 | S. cerevisiae deletion strains, locus YJL095W, strain BCK1, stronger effect = lower value 1.02 | S. cerevisiae deletion strains, locus YJL134W, strain LCB3, stronger effect = lower value 1.01 | S. cerevisiae deletion strains, locus YJL168C, strain set2, stronger effect = lower value 1 | S. cerevisiae deletion strains, locus YJL187C, strain SWE1 (second series), stronger effect = lower value 1.01 | [2] 1.01 | S. cerevisiae deletion strains, locus YKL009W, strain mrt4, stronger effect = lower value 0.987 | S. cerevisiae deletion strains, locus YKL068W, stronger effect = lower value 0.988 | S. cerevisiae deletion strains, locus YKL085W, strain MDH1 (second series), stronger effect = lower value 1.01 | S. cerevisiae deletion strains, locus YKL085W, strain MDH1, stronger effect = lower value 1.01 | S. cerevisiae deletion strains, locus YKL190W, strain CNB1, stronger effect = lower value 1.02 | S. cerevisiae deletion strains, locus YKR001C, strain vps1, stronger effect = lower value 0.999 | [15] 1.1 | S. cerevisiae deletion strains, locus YLR058C, strain SHM2, stronger effect = lower value 1.01 | S. cerevisiae deletion strains, locus YLR102C, strain apc9, stronger effect = lower value 0.998 | [16] 1.07 | S. cerevisiae deletion strains, locus YLR268W, strain sec22, stronger effect = lower value 0.996 | S. cerevisiae deletion strains, locus YLR330W, strain CHS5, stronger effect = lower value 1.02 | S. cerevisiae deletion strains, locus YLR342W, strain FKS1 (second series), stronger effect = lower value 1.05 | S. cerevisiae deletion strains, locus YLR371W, strain rom2, stronger effect = lower value 0.996 | S. cerevisiae deletion strains, locus YLR418C, strain cdc73, stronger effect = lower value 1 | S. cerevisiae deletion strains, locus YML016C, strain PPZ1, stronger effect = lower value 1.02 | S. cerevisiae deletion strains, locus YML032C, strain rad52, stronger effect = lower value 0.961 | S. cerevisiae deletion strains, locus YML124C, strain tub3, stronger effect = lower value 0.99 | S. cerevisiae deletion strains, locus YMR078C, strain ctf18, stronger effect = lower value 0.995 | S. cerevisiae deletion strains, locus YMR223W, strain ubp8, stronger effect = lower value 0.998 | [3] 1.02 | [17] 1.01 | S. cerevisiae deletion strains, locus YNL067W, strain RPL9B, stronger effect = lower value 1.01 | [4] 1.05 | [5] 1.02 | S. cerevisiae deletion strains, locus YNL233W, strain BNI4, stronger effect = lower value 1.01 | S. cerevisiae deletion strains, locus YNL250W, strain rad50, stronger effect = lower value 0.984 | S. cerevisiae deletion strains, locus YNL271C, strain bni1, stronger effect = lower value 1 | S. cerevisiae deletion strains, locus YNL298W, strain CLA4, stronger effect = lower value 0.997 | S. cerevisiae deletion strains, locus YNL307C, strain MCK1, stronger effect = lower value 1 | [6] 1.01 | S. cerevisiae deletion strains, locus YNR052C, strain pop2, stronger effect = lower value 0.993 | [18] 1.18 | S. cerevisiae deletion strains, locus YOL012C, strain htz1 1.11 | S. cerevisiae deletion strains, locus YOL147C, strain pex11, stronger effect = lower value 0.995 | S. cerevisiae deletion strains, locus YOR061W, strain CKA2, stronger effect = lower value 1.02 | S. cerevisiae deletion strains, locus YOR136W, strain idh2, stronger effect = lower value 0.997 | S. cerevisiae deletion strains, locus YOR144C, strain elg1, stronger effect = lower value 0.984 | S. cerevisiae deletion strains, locus YOR184W, strain ser1, stronger effect = lower value 1.02 | S. cerevisiae deletion strains, locus YOR316C, strain cot1, stronger effect = lower value 1 | [7] 1.05 | S. cerevisiae deletion strains, locus YPR119W, strain clb2, stronger effect = lower value 0.988 | S. cerevisiae deletion strains, locus YPR141C, strain kar3, stronger effect = lower value 0.997 | S. cerevisiae deletion strains, locus YPR163C, strain tif3, stronger effect = lower value 0.997 | S. cerevisiae deletion strains, locus YPR167C, strain met16, stronger effect = lower value 0.997 | S. cerevisiae deletion strains, strain wtn01, stronger effect = lower value 0.999 | S. cerevisiae strains, strain wild type, stronger effect = lower value 1.01
active: [14] 1.17 [resistant] | S. cerevisiae deletion strains, locus YOR069W, strain VPS5, stronger effect = lower value 1.11 [resistant]

NC(N)=NC(N)=Nc1cc(Cl)cc(Cl)c1
inactive: [1] 1 | [8] 1.01 | [9] 1 | [10] 1.01 | [11] 0.919 | S. cerevisiae deletion strains, locus YEL061C, strain CIN8, stronger effect = lower value 1.02 | [12] 1 | [13] 0.98 | S. cerevisiae deletion strains, locus YHR087W, strain rtc3, stronger effect = lower value 1.01 | S. cerevisiae deletion strains, locus YJL187C, strain SWE1, stronger effect = lower value 1.01 | [14] 0.999 | [2] 0.972 | [15] 0.975 | S. cerevisiae deletion strains, locus YLR058C, strain SHM2 (second series), stronger effect = lower value 0.999 | S. cerevisiae deletion strains, locus YLR085C, strain ARP6, stronger effect = lower value 1.03 | [16] 1 | S. cerevisiae deletion strains, locus YML094W, strain GIM5, stronger effect = lower value 1.03 | S. cerevisiae deletion strains, locus YMR219W, strain ESC1, stronger effect = lower value 0.99 | [3] 0.987 | [17] 0.889 | [5] 0.983 | S. cerevisiae deletion strains, locus YNL298W, strain CLA4 (second series), stronger effect = lower value 1.03 | [6] 0.999 | S. cerevisiae deletion strains, locus YNR030W, strain Alg12, stronger effect = lower value 1.02 | [18] 1.06 | [7] 0.884 | S. cerevisiae deletion strains, locus YPL241C, strain CIN2, stronger effect = lower value 1.01 | S. cerevisiae deletion strains, locus YPR135W, strain CTF4, stronger effect = lower value 1.15
